Measurements: PubChem BioAssay AID1159580 (chemical genetic matrix, 2015)
The campaign covered roughly 5,500 compounds. About 2,000 (36%) were called active. Another 18% or so got no clear call; they are omitted. No stated cut-off is given here; in the data, active means normalized growth mostly below about 0.91 (no sharp cut-off); inconclusive means no clear call, values can overlap the other calls; inactive means mostly above about 0.92. The list shows a part of the results.

Test: chemical genetic growth profiling, strain panel (AID 1159580);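 further: tested at 20 µM; growth read once vehicle control cultures reached saturation at 30 °C; 1 = growth at the plate median or of vehicle wells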
Details: growth OD

Measured: normalized growth

CCCCCCCCCCCCCCCC[N+](C)(C)C
active: S. cerevisiae deletion strains, locus YJR075W, strain HOC1, stronger effect = lower value 0.0608 | S. cerevisiae deletion strains, locus YKL009W, strain mrt4, stronger effect = lower value 0.126 | S. cerevisiae deletion strains, locus YKL068W, stronger effect = lower value 0.057 | S. cerevisiae deletion strains, locus YKL085W, strain MDH1 (second series), stronger effect = lower value 0.0537 | S. cerevisiae deletion strains, locus YKL085W, strain MDH1, stronger effect = lower value 0.0537 | S. cerevisiae deletion strains, locus YKL160W, strain elf1, stronger effect = lower value 0.0583 | S. cerevisiae deletion strains, locus YKL190W, strain CNB1, stronger effect = lower value 0.0478 | S. cerevisiae deletion strains, locus YKR001C, strain vps1, stronger effect = lower value 0.0609 | S. cerevisiae deletion strains, locus YKR026C, strain gcn3, stronger effect = lower value 0.0627 | S. cerevisiae deletion strains, locus YKR091W, strain srl3, stronger effect = lower value 0.0569 | S. cerevisiae deletion strains, locus YLL001W, strain dnm1, stronger effect = lower value 0.0599 | S. cerevisiae deletion strains, locus YLL026W, stronger effect = lower value 0.0546 | S. cerevisiae deletion strains, locus YLL041C, strain sdh2, stronger effect = lower value 0.0568 | S. cerevisiae deletion strains, locus YLR027C, strain aat2, stronger effect = lower value 0.0555 | S. cerevisiae deletion strains, locus YLR039C, strain RIC1, stronger effect = lower value 0.0825 | S. cerevisiae deletion strains, locus YLR058C, strain SHM2, stronger effect = lower value 0.0453 | S. cerevisiae deletion strains, locus YLR102C, strain apc9, stronger effect = lower value 0.0605 | S. cerevisiae deletion strains, locus YLR113W, strain HOG1, stronger effect = lower value 0.113 | S. cerevisiae deletion strains, locus YLR221C, strain rsa3, stronger effect = lower value 0.0541 | S. cerevisiae deletion strains, locus YLR258W, strain gsy2, stronger effect = lower value 0.0561 | S. cerevisiae deletion strains, locus YLR262C, strain YPT6 (second series), stronger effect = lower value 0.0788 | S. cerevisiae deletion strains, locus YLR262C, strain YPT6, stronger effect = lower value 0.0977 | S. cerevisiae deletion strains, locus YLR268W, strain sec22, stronger effect = lower value 0.0658 | S. cerevisiae deletion strains, locus YLR320W, strain mms22, stronger effect = lower value 0.0733 | S. cerevisiae deletion strains, locus YLR330W, strain CHS5, stronger effect = lower value 0.0514 | S. cerevisiae deletion strains, locus YLR342W, strain FKS1 (second series), stronger effect = lower value 0.0636 | S. cerevisiae deletion strains, locus YLR342W, strain FKS1, stronger effect = lower value 0.0598 | S. cerevisiae deletion strains, locus YLR357W, strain rsc2, stronger effect = lower value 0.103 | S. cerevisiae deletion strains, locus YLR370C, strain arc18, stronger effect = lower value 0.061 | S. cerevisiae deletion strains, locus YLR371W, strain rom2, stronger effect = lower value 0.0606 | S. cerevisiae deletion strains, locus YLR384C, strain iki3, stronger effect = lower value 0.0599 | S. cerevisiae deletion strains, locus YLR418C, strain cdc73, stronger effect = lower value 0.0891 | S. cerevisiae deletion strains, locus YML016C, strain PPZ1, stronger effect = lower value 0.0596 | S. cerevisiae deletion strains, locus YML032C, strain rad52, stronger effect = lower value 0.0653 | S. cerevisiae deletion strains, locus YML120C, strain ndi1, stronger effect = lower value 0.0558 | S. cerevisiae deletion strains, locus YML124C, strain tub3, stronger effect = lower value 0.0593 | S. cerevisiae deletion strains, locus YMR058W, strain fet3, stronger effect = lower value 0.0569 | S. cerevisiae deletion strains, locus YMR078C, strain ctf18, stronger effect = lower value 0.0689 | S. cerevisiae deletion strains, locus YMR125W, strain sto1, stronger effect = lower value 0.0643 | S. cerevisiae deletion strains, locus YMR129W, stronger effect = lower value 0.0561 | S. cerevisiae deletion strains, locus YMR205C, strain PFK2, stronger effect = lower value 0.0755 | S. cerevisiae deletion strains, locus YMR223W, strain ubp8, stronger effect = lower value 0.0626 | S. cerevisiae deletion strains, locus YMR231W, strain pep5, stronger effect = lower value 0.0651 | S. cerevisiae deletion strains, locus YMR263W, strain SAP30, stronger effect = lower value 0.0582 | S. cerevisiae deletion strains, locus YMR307W, strain GAS1, stronger effect = lower value 0.119 | S. cerevisiae deletion strains, locus YNL067W, strain RPL9B, stronger effect = lower value 0.0498 | S. cerevisiae deletion strains, locus YNL071W, strain lat1, stronger effect = lower value 0.0578 | S. cerevisiae deletion strains, locus YNL128W, strain TEP1, stronger effect = lower value 0.0627 | S. cerevisiae deletion strains, locus YNL153C, strain GIM3, stronger effect = lower value 0.0486 | S. cerevisiae deletion strains, locus YNL183C, strain NPR1, stronger effect = lower value -0.00175 | S. cerevisiae deletion strains, locus YNL209W, strain ssb2, stronger effect = lower value 0.0612 | S. cerevisiae deletion strains, locus YNL233W, strain BNI4, stronger effect = lower value 0.053 | S. cerevisiae deletion strains, locus YNL248C, strain rpa49, stronger effect = lower value 0.0567 | S. cerevisiae deletion strains, locus YNL250W, strain rad50, stronger effect = lower value 0.0666 | S. cerevisiae deletion strains, locus YNL271C, strain bni1, stronger effect = lower value 0.0608 | S. cerevisiae deletion strains, locus YNL298W, strain CLA4, stronger effect = lower value 0.0592 | S. cerevisiae deletion strains, locus YNL307C, strain MCK1, stronger effect = lower value 0.0664 | S. cerevisiae deletion strains, locus YNL322C, strain KRE1 (second series), stronger effect = lower value 0.0599 | S. cerevisiae deletion strains, locus YNL322C, strain KRE1, stronger effect = lower value 0.0495 | S. cerevisiae deletion strains, locus YNR049C, strain mso1, stronger effect = lower value 0.0575 | S. cerevisiae deletion strains, locus YNR052C, strain pop2, stronger effect = lower value 0.0593 | S. cerevisiae deletion strains, locus YOL006C, strain TOP1, stronger effect = lower value 0.0794 | S. cerevisiae deletion strains, locus YOL012C, strain htz1 0.179 | S. cerevisiae deletion strains, locus YOL147C, strain pex11, stronger effect = lower value 0.0577 | S. cerevisiae deletion strains, locus YOR001W, strain rrp6, stronger effect = lower value 0.0595 | S. cerevisiae deletion strains, locus YOR061W, strain CKA2, stronger effect = lower value 0.0395 | S. cerevisiae deletion strains, locus YOR069W, strain VPS5, stronger effect = lower value 0.0494 | S. cerevisiae deletion strains, locus YOR070C, strain gyp1, stronger effect = lower value 0.0582 | S. cerevisiae deletion strains, locus YOR080W, strain dia2, stronger effect = lower value 0.0639 | S. cerevisiae deletion strains, locus YOR083W, strain WHI5, stronger effect = lower value 0.0574 | S. cerevisiae deletion strains, locus YOR106W, strain vam3, stronger effect = lower value 0.0616 | S. cerevisiae deletion strains, locus YOR136W, strain idh2, stronger effect = lower value 0.0711 | S. cerevisiae deletion strains, locus YOR144C, strain elg1, stronger effect = lower value 0.0571 | S. cerevisiae deletion strains, locus YOR184W, strain ser1, stronger effect = lower value 0.0671 | S. cerevisiae deletion strains, locus YOR231W, strain MKK1, stronger effect = lower value 0.0937 | S. cerevisiae deletion strains, locus YOR265W, strain rbl2, stronger effect = lower value 0.0534 | S. cerevisiae deletion strains, locus YOR270C, strain vph1, stronger effect = lower value 0.0651 | S. cerevisiae deletion strains, locus YOR290C, strain snf2, stronger effect = lower value 0.0594 | S. cerevisiae deletion strains, locus YOR316C, strain cot1, stronger effect = lower value 0.0575 | S. cerevisiae deletion strains, locus YPL051W, strain arl3, stronger effect = lower value 0.0558 | S. cerevisiae deletion strains, locus YPL055C, strain LGE1, stronger effect = lower value 0.0731 | S. cerevisiae deletion strains, locus YPL078C, strain atp4, stronger effect = lower value 0.0629 | S. cerevisiae deletion strains, locus YPL106C, strain sse1, stronger effect = lower value 0.0805 | S. cerevisiae deletion strains, locus YPL240C, strain hsp82, stronger effect = lower value 0.0545 | S. cerevisiae deletion strains, locus YPL241C, strain CIN2, stronger effect = lower value 0.0519 | S. cerevisiae deletion strains, locus YPL256C, strain CLN2, stronger effect = lower value 0.107 | S. cerevisiae deletion strains, locus YPR119W, strain clb2, stronger effect = lower value 0.0613 | S. cerevisiae deletion strains, locus YPR141C, strain kar3, stronger effect = lower value 0.0706 | S. cerevisiae deletion strains, locus YPR163C, strain tif3, stronger effect = lower value 0.0686 | S. cerevisiae deletion strains, locus YPR167C, strain met16, stronger effect = lower value 0.0617 | S. cerevisiae deletion strains, strain wtn01, stronger effect = lower value 0.0595 | S. cerevisiae strains, strain wild type, stronger effect = lower value 0.0507
